# PubChem BioAssay AID1159580 (chemical genetic matrix, 2015)
# Values joined by “and” are separate entries in the source; they are usually repeats but may differ in a detail not shown here. Equal entries are not always repeated. In all, about 5,500 compounds went through this assay and about 2,000 (36%) were called active. Roughly 18% stayed inconclusive and do not appear here. No stated cut-off is given here; in the data, active means normalized growth mostly below about 0.91 (no sharp cut-off); inconclusive means no clear call, values can overlap the other calls; inactive means mostly above about 0.92. This is one part of the list.
# Experiment: chemical genetic growth profiling, strain panel (AID 1159580);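 further: tested at 20 µM; growth read once vehicle control cultures reached saturation at 30 °C; 1 = growth at the plate median or of vehicle wells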
# Conditions: S. cerevisiae deletion strains, growth OD
compound,measurement,setting,value
C/C=C(/C(=C/C)c1ccc(O)cc1)c1ccc(O)cc1,normalized growth,"locus YAL021C, strain ccr4, stronger effect = lower value",1.02 (inactive)
same,normalized growth,"locus YAL026C, strain drs2, stronger effect = lower value",0.9 (active)
same,normalized growth,"locus YAL030W, strain snc1, stronger effect = lower value",0.978 (inactive)
same,normalized growth,"locus YBL061C, strain skt5, stronger effect = lower value",0.974 (inactive)
same,normalized growth,"locus YBR009C, strain hhf1, stronger effect = lower value",0.929 (inactive)
same,normalized growth,"locus YBR021W, strain FUR4, stronger effect = lower value",0.907 (inactive)
same,normalized growth,"locus YBR023C, strain chs3, stronger effect = lower value",0.968 (inactive)
same,normalized growth,"locus YBR171W, strain sec66, stronger effect = lower value",0.94 (inactive)
same,normalized growth,"locus YBR229C, strain ROT2, stronger effect = lower value",0.995 (inactive)
same,normalized growth,"locus YBR231C, strain swc5, stronger effect = lower value",1 (inactive)
same,normalized growth,"locus YBR279W, strain paf1, stronger effect = lower value",0.971 (inactive)
same,normalized growth,"locus YCL011C, strain gbp2, stronger effect = lower value",0.968 (inactive)
same,normalized growth,"locus YCL016C, strain dcc1, stronger effect = lower value",0.997 (inactive)
same,normalized growth,"locus YCL029C, strain bik1, stronger effect = lower value",0.823 (active)
same,normalized growth,"locus YCL069W, strain vba3, stronger effect = lower value",0.953 (inactive)
same,normalized growth,"locus YCR088W, strain abp1, stronger effect = lower value",0.989 (inactive)
same,normalized growth,"locus YDL005C, strain med2, stronger effect = lower value",0.992 (inactive)
same,normalized growth,"locus YDL035C, strain GPR1, stronger effect = lower value",0.892 (inactive)
same,normalized growth,"locus YDL040C, strain nat1, stronger effect = lower value",0.979 (inactive)
same,normalized growth,"locus YDL074C, strain BRE1, stronger effect = lower value",0.492 (active)
same,normalized growth,"locus YDL101C, strain DUN1, stronger effect = lower value",0.869 (active)
same,normalized growth,"locus YDL185W, strain tfp1, stronger effect = lower value",0.844 (active)
same,normalized growth,"locus YDL192W, strain arf1, stronger effect = lower value",0.567 (active)
same,normalized growth,"locus YDR001C, strain nth1, stronger effect = lower value",0.962 (inactive)
same,normalized growth,"locus YDR069C, strain doa4, stronger effect = lower value",0.974 (inactive)
same,normalized growth,"locus YDR101C, strain arx1, stronger effect = lower value",0.846 (active)
same,normalized growth,"locus YDR137W, strain rgp1, stronger effect = lower value",0.757 (active)
same,normalized growth,"locus YDR159W, strain sac3, stronger effect = lower value",0.923 (inactive)
same,normalized growth,"locus YDR162C, strain NBP2, stronger effect = lower value",0.561 (active)
same,normalized growth,"locus YDR195W, strain ref2",0.989 (inactive)
same,normalized growth,"locus YDR297W, strain sur2, stronger effect = lower value",0.952 (inactive)
same,normalized growth,"locus YDR318W, strain mcm21, stronger effect = lower value",0.789 (active)
same,normalized growth,"locus YDR334W, strain swr1, stronger effect = lower value",0.968 (inactive)
same,normalized growth,"locus YDR335W, strain msn5, stronger effect = lower value",0.943 (inactive)
same,normalized growth,"locus YDR388W, stronger effect = lower value",0.589 (active)
same,normalized growth,"locus YDR392W, strain spt3, stronger effect = lower value",0.905 (inactive)
same,normalized growth,"locus YDR502C, strain sam2, stronger effect = lower value",0.821 (active)
same,normalized growth,"locus YEL003W, strain gim4, stronger effect = lower value",0.949 (inactive)
same,normalized growth,"locus YEL037C, strain rad23, stronger effect = lower value",0.989 (inactive)
same,normalized growth,"locus YEL061C, strain CIN8 (second series), stronger effect = lower value",0.973 (inactive)
same,normalized growth,"locus YEL061C, strain CIN8, stronger effect = lower value",0.899 (active)
same,normalized growth,"locus YER015W, strain faa2, stronger effect = lower value",0.953 (inactive)
same,normalized growth,"locus YER016W, strain bim1, stronger effect = lower value",0.986 (inactive)
same,normalized growth,"locus YER110C, stronger effect = lower value",0.982 (inactive)
same,normalized growth,"locus YER111C, strain swi4, stronger effect = lower value",0.993 (inactive)
same,normalized growth,"locus YER155C, strain BEM2 (second series), stronger effect = lower value",0.959 (inactive)
same,normalized growth,"locus YER155C, strain BEM2, stronger effect = lower value",0.624 (active)
same,normalized growth,"locus YER167W, strain BCK2, stronger effect = lower value",0.904 (inactive)
same,normalized growth,"locus YFR010W, strain ubp6, stronger effect = lower value",0.982 (inactive)
same,normalized growth,"locus YGL078C, strain dbp3, stronger effect = lower value",0.87 (active)
same,normalized growth,"locus YGL086W, strain mad1, stronger effect = lower value",0.832 (active)
same,normalized growth,"locus YGL167C, strain pmr1, stronger effect = lower value",0.978 (inactive)
same,normalized growth,"locus YGL173C, strain kem1, stronger effect = lower value",0.927 (inactive)
same,normalized growth,"locus YGL227W, strain vid30, stronger effect = lower value",0.985 (inactive)
same,normalized growth,"locus YGL240W, strain doc1, stronger effect = lower value",0.945 (inactive)
same,normalized growth,"locus YGL248W, strain PDE1, stronger effect = lower value",0.81 (active)
same,normalized growth,"locus YGL253W, strain hxk2, stronger effect = lower value",0.971 (inactive)
same,normalized growth,"locus YGR135W, strain pre9, stronger effect = lower value",0.836 (active)
same,normalized growth,"locus YGR229C, strain SMI1, stronger effect = lower value",0.504 (active)
same,normalized growth,"locus YGR252W, strain gcn5, stronger effect = lower value",0.682 (active)
same,normalized growth,"locus YHR013C, strain ard1, stronger effect = lower value",1.15 (inactive)
same,normalized growth,"locus YHR027C, strain rpn1, stronger effect = lower value",0.979 (inactive)
same,normalized growth,"locus YHR030C, strain SLT2, stronger effect = lower value",0.691 (active) and 0.969 (inactive)
same,normalized growth,"locus YHR079C, strain IRE1 (second series), stronger effect = lower value",0.802 (active)
same,normalized growth,"locus YHR079C, strain IRE1, stronger effect = lower value",0.982 (inactive)
same,normalized growth,"locus YHR094C, strain hxt1, stronger effect = lower value",0.968 (inactive)
same,normalized growth,"locus YHR129C, strain ARP1, stronger effect = lower value",0.841 (active)
same,normalized growth,"locus YHR142W, strain chs7, stronger effect = lower value",0.943 (inactive)
same,normalized growth,"locus YHR200W, strain rpn10, stronger effect = lower value",0.845 (active)
same,normalized growth,"locus YIL066C, strain RNR3, stronger effect = lower value",0.9 (inactive)
same,normalized growth,"locus YIL073C, strain SPO22, stronger effect = lower value",0.976 (inactive)
same,normalized growth,"locus YIL125W, strain kgd1, stronger effect = lower value",0.858 (active)
same,normalized growth,"locus YIR030C, strain dcg1, stronger effect = lower value",0.958 (inactive)
same,normalized growth,"locus YJL092W, strain hpr5, stronger effect = lower value",0.971 (inactive)
same,normalized growth,"locus YJL095W, strain BCK1 (second series), stronger effect = lower value",0.944 (inactive)
same,normalized growth,"locus YJL095W, strain BCK1, stronger effect = lower value",0.497 (active) and 0.978 (inactive)
same,normalized growth,"locus YJL115W, strain asf1, stronger effect = lower value",0.984 (inactive)
same,normalized growth,"locus YJL129C, strain trk1, stronger effect = lower value",0.9 (inactive)
same,normalized growth,"locus YJL134W, strain LCB3, stronger effect = lower value",0.998 (inactive)
same,normalized growth,"locus YJL154C, strain vps35, stronger effect = lower value",0.969 (inactive)
same,normalized growth,"locus YJL164C, strain tpk1, stronger effect = lower value",0.972 (inactive)
same,normalized growth,"locus YJL166W, strain qcr8, stronger effect = lower value",0.915 (inactive)
same,normalized growth,"locus YJL168C, strain set2, stronger effect = lower value",0.979 (inactive)
same,normalized growth,"locus YJL187C, strain SWE1 (second series), stronger effect = lower value",0.814 (active)
same,normalized growth,"locus YJR043C, strain POL32, stronger effect = lower value",0.971 (inactive)
same,normalized growth,"locus YJR066W, strain TOR1, stronger effect = lower value",0.931 (inactive)
